PubChem BioAssay (NCI)
The panel holds about 83,000 compounds, 20% with a hit somewhere; the sample as a whole holds those more often.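 Cell lines were cultured in 96-well plates, exposed to a single compound concentration, and assessed for percent growth 48 hours later.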 The source made the active and inactive calls. How the source made its calls: active means growth percent below 10; inactive means the rest.

What follows are molecules tested on IGROV1 ovarian (assay: NCI-60 one-dose screen, 48 h (100 = growth as untreated, 0 = no growth, -100 = all killed)). Conditions: 10 µM unless noted.

SMILES	growth
COc1ccc(C2SCC(=O)N2NC(=O)c2ccc(NC(=O)c3ccccn3)cc2)cc1OC (configuration not stated)	101% (inactive)
O=C(O)c1cn(C2CC2)c2cc(N3CCN(S(=O)(=O)c4ccc(Cl)c(Cl)c4)CC3)c(F)cc2c1=O	29.3% (inactive)
COc1ccc(/C=C/C(=O)c2ccc(B(O)O)cc2)cc1O	56.2% (inactive)
O=C(Nc1ccc(OCc2nnc(-c3ccc(Cl)cc3)o2)c(F)c1)Nc1ccc(Cl)c(Cl)c1	66.5% (inactive)
COc1cc(/C=C2\C=C(c3ccc(F)cc3)N(Cc3ccccc3)C2=O)cc(OC)c1OC	84.4% (inactive)
Cc1cc(C)c(NC(=O)c2sc3nc4c(cc3c2N)CN(Cc2ccccc2)CC4)c(C)c1	24.1% (inactive)
COc1cccc(-c2nc3sccn3c2-c2ccnc(NCCCNS(=O)(=O)c3ccccc3)n2)c1	55.3% (inactive)
COc1cc(NCCN=C(N)NC(N)=NC(C)C)c2ncccc2c1	-4.12% (active)
Cc1ccc(Nc2ncnc3c2sc2ncccc23)cc1	105% (inactive)
COc1cccc(/C=C2\SC(N3CCN(c4ccccn4)CC3)=NC2=O)c1	103% (inactive)
CC(C)C[C@H](NC(=O)[C@@H](Cc1ccccc1)n1ccc(Nc2ccccc2)cc1=O)B(O)O	-35.1% (active)
COc1cccc(-c2nc3sccn3c2-c2ccnc(NCCCNS(=O)(=O)c3ccc(F)cc3)n2)c1	34.6% (inactive)
O=S(=O)(NCCCNc1nccc(-c2c(-c3ccccc3)nc3sccn23)n1)c1ccc(F)cc1	32.9% (inactive)
Nc1c(C(=O)Nc2ccccc2)sc2nc3c(cc12)CCCCC3	36.2% (inactive)
Cc1cc(Nc2nc(C(=O)Nc3ccccc3)nc3ccccc23)n[nH]1	39.6% (inactive)
CCCCCCCCCCCCCCCCC(Br)C(=O)O (configuration not stated)	125% (inactive)
COc1ccc(/C=C2\C(=O)N(C(=O)c3csc(NC(C)=O)n3)N=C2C)cc1	95.9% (inactive)
COc1ccc(-c2nc3sccn3c2-c2ccnc(NCCCNS(=O)(=O)c3ccc4ccccc4c3)n2)cc1	75.3% (inactive)
CC[C@]1(O)C[C@@H]2CN(Cc3c([nH]c4ccccc34)[C@@](C(=O)OC)(c3cc4c(cc3OC)N(C)[C@H]3[C@@](O)(C(=O)OC)[C@H](OC(C)=O)[C@]5(CC)[C@@H]6C[C@@H]6CN6CC[C@]43[C@@H]65)C2)C1	37.2% (inactive)

SMILES	growth
CN=S(=O)(NC(=O)c1ccc(Cl)cc1Cl)c1ccc(Br)s1 (configuration not stated)	101% (inactive)
Cc1ccc(S(=O)(=O)NCCCNc2nccc(-c3c(-c4ccccc4)nc4sccn34)n2)cc1	35.7% (inactive)
COc1cc(OC)c(C(=O)/C=C/c2cccc(C#N)c2)c(OC)c1	9.48% (active)
COc1ccc(C2CC(c3cccs3)=NN2c2ccc(S(=O)(=O)NC(=O)Nc3ccc(C)cc3)cc2)cc1 (configuration not stated)	108% (inactive)
O=S(=O)(NCCNc1nccc(-c2c(-c3ccccc3)nc3sccn23)n1)c1ccc(O)cc1	22% (inactive)
CNC(=O)Cc1nc(-c2cccc(NS(=O)(=O)c3c(F)cccc3F)c2F)c(-c2ccnc(Nc3ccccc3)n2)s1	17.5% (inactive)
O=c1[nH]c2ccccc2cc1-c1nnc(Cc2ccccc2)o1	66% (inactive)
CCCCCCC[C@@H](O)CC(=O)N[C@H](CCCCN)C(=O)N[C@H](Cc1c[nH]c2ccccc12)C(=O)NC(CCCCN)C(=O)N[C@H](CC(C)C)C(=O)N[C@H](Cc1ccccc1)C(=O)N[C@H](CCCCN)C(=O)N[C@H](CCCCN)C(=O)N[C@H](CC(C)C)C(=O)N1CCCC1C(=O)N[C@H](CCCCN)C(=O)N[C@H](Cc1ccccc1)C(=O)N[C@H](CC(C)C)C(=O)N[C@H](Cc1c[nH]cn1)C(=O)N[C@H](CC(C)C)C(=O)N[C@H](C)C(=O)N[C@H](CCCCN)C(=O)N[C@H](CCCCN)C(=O)N[C@H](Cc1ccccc1)C(=O)O (some centres not stated)	-29.4% (active)
Oc1ccc(Cl)cc1-c1cc(-c2ccc(Cl)cc2)n[nH]1	34.5% (inactive)
CN1C(=O)[C@H]2c3c1cccc3[C@@]13NC(=O)O[C@H]1[C@H](CCC3(C)C)C2(C)C	107% (inactive)
Cc1cccc(-n2c(C)nc3ccc(NC(=O)NCCCl)cc3c2=O)c1	102% (inactive)
COc1c(NC[C@H]2OC(O)[C@H](O)[C@@H](O)[C@@H]2O)c(=O)c1=O (some centres not stated)	120% (inactive)
COc1ccc(-c2nnc(COc3ccc(NS(=O)(=O)c4ccc(OC)cc4)cc3F)o2)cc1	84.5% (inactive)
CCCOC(=O)C1(O)CCCC1	107% (inactive)
Nc1c(C(=O)Nc2ccccc2)sc2nc3c(cc12)CN(Cc1ccccc1)CC3	77.9% (inactive)
COc1cc(OC)cc(-c2n[nH]nc2-c2ccc3c(c2)OCO3)c1	39.5% (inactive)
Cc1ccc(Oc2nc3ccccc3cc2-c2nnc(Cn3c(COc4ccccc4)nc4ccccc43)o2)cc1	37.8% (inactive)
COc1cc(C(=O)/C=C/c2cc(C(=O)c3cc(OC)c(OC)c(OC)c3)ccc2OC)ccc1N	-12.7% (active)
